From PubChem BioAssay AID588814 (The Scripps Research Institute Molecular Screening Center, 2011)
Out of some 360,000 compounds screened, about 1,200 (0.33%) were called active.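 Rule for the calls: active = activation above the run's mean compound activation plus 3 SD (cut at about 16% in these data); inactive = the rest.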 What follows is part of a selection rich in actives, with near analogues and random picks from the rest.

What follows are compounds tested against Muscarinic acetylcholine receptor M1 (Homo sapiens) (UniProt P11229) (assay: CHRM1 activation via calcium signal – Fluo-8 calcium fluorescence, CHO-K1 cells, HTS, primary screen (AID 588814;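 note: peak over basal fluorescence ratio within a 140 s kinetic read after compound addition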)). Conditions: CHO-K1 hM1, Fluo-8 calcium fluorescence, agonist mode; at 3 µM; stronger effect = higher value; 0% DMSO, 100% acetylcholine EC100.
Chain of Muscarinic acetylcholine receptor M1 (Homo sapiens) (P11229 whole entry, looked up): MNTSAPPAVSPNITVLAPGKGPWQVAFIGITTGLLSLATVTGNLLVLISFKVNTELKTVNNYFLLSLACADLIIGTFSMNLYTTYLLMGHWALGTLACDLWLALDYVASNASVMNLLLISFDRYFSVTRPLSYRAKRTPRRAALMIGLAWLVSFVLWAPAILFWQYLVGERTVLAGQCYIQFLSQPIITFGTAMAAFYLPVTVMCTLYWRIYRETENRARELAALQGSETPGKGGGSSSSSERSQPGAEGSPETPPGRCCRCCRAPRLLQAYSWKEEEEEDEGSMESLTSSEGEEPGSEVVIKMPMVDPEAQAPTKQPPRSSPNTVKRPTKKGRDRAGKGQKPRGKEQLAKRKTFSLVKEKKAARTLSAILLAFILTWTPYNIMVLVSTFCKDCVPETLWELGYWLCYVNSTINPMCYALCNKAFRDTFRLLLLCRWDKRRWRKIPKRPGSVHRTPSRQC
For COC(=O)c1ccc(CSc2ccc3nnc(-c4ccccc4)n3n2)o1, the activation was -7.9% (inactive). With NNC(=O)COc1ccc(C2SCCS2)cc1 the activation was -1.63% (inactive). O=c1[nH]c2ccccc2n1C1CCN(CCOc2ccccc2)CC1 was tested, and the activation was 75.4% (active). With Cc1sc(NC(=O)C2=COCCO2)c(C#N)c1C the activation was -6.11% (inactive). CCCNC(=O)C1CC(=O)N(c2ccc(OCc3ccccc3)cc2)C1 (stereo not drawn) was tested, and the activation was 1.07% (inactive). Cc1c[n+]([O-])ccc1[N+](=O)[O-] was tested, and the activation was -2.04% (inactive). For CCCCC(=O)NNC(=S)NC(=O)C(c1ccccc1)c1ccccc1, the activation was 88.8% (active). For C=CCNC(=S)N1CCc2[nH]c3ccccc3c2C1, the activation was 2.34% (inactive). COc1ccc(C(C#N)=C2C=CC(=NO)c3ccccc32)cc1 was tested, and the activation was -8% (inactive). For O=C(CN1C(=O)CC(c2ccccc2)S(=O)(=O)c2ccccc21)NC1CCCC1 (stereo not drawn), the activation was -3.97% (inactive). In the case of CCOc1c(N2CCCCC2)c(=O)c1=O, the activation is reported as -7.26% (inactive). With CC(C)CNC(=O)C1CCCN(S(=O)(=O)c2ccc(-n3cnnn3)cc2)C1 (stereo not drawn) the activation was -2.97% (inactive). In the case of CC(C)COC(=O)c1ccc(NC(=O)C2C3C=CC(C3)C2C(=O)O)cc1 (stereo not drawn), the activation is reported as -3% (inactive). In the case of CCOC(=O)C1CCCN(CCSc2ccc(C)cc2)C1 (stereo not drawn), the activation is reported as -6.73% (inactive). For CC(=O)Nc1cc(-c2ccccc2F)cn2c(-c3cccc(C(F)(F)F)c3)cnc12, the activation was -3.25% (inactive). CCc1nc2ccc(C(=O)N(C)CCN(C)C)cn2c1N(CC)CCOC was tested, and the activation was -6.84% (inactive). O=C(NN1CCOCC1)c1cccc(F)c1 was tested, and the activation was -3.15% (inactive). CCOC(=O)C1CCCN(Cc2nc(N)nc(Nc3ccc(C)cc3)n2)C1 (stereo not drawn) was tested, and the activation was 28.3% (active). In the case of O=C(CCCN=C1NS(=O)(=O)c2ccccc21)OCC(=O)c1ccc(F)c(F)c1, the activation is reported as 27% (active). In the case of CC(=O)Nc1ccc(OC(=O)COc2ccc(Br)cc2)cc1, the activation is reported as -5.95% (inactive). With COCCNC(=O)C1CCCN(Cc2ccccc2Cl)CC1 (stereo not drawn) the activation was -7.52% (inactive). COc1ccc(/C=C/C(=O)c2c(O)cc(OC)cc2OC)cc1 was tested, and the activation was -5.79% (inactive). For Nc1c(C(=O)Nc2ccc3c(c2)OCCO3)nnn1Cc1ccccc1, the activation was 1.21% (inactive). For CSCc1cc(N(C)C)nc(SCc2ccc(Cl)cc2Cl)n1, the activation was 1.65% (inactive). For CCN(CC)CCCC(C)n1c2nc(=O)[nH]c(=O)c-2nc2cc(Cl)ccc21 (stereo not drawn), the activation was 182% (active). For O=C(Nc1ccc(Cl)cc1)N1CCc2[nH]c3ccccc3c2C1, the activation was 21.6% (active). With COc1cccc(CNC(=O)c2nnn(CC(=O)Nc3cc(Cl)ccc3C)c2N)c1 the activation was 2.49% (inactive). O=C(c1ccccc1)c1cccn1CC(=O)N1CCN(c2ccc(F)cc2)CC1 was tested, and the activation was 0.36% (inactive). With Cc1cc(C)c(/C=C2\C(=O)Nc3ccccc32)[nH]1 the activation was 26.4% (active). For CCN(CC)C(=O)C1=C(C)N(Cc2ccc(OC)cc2)C(=O)C(CC(=O)NCc2ccco2)C1 (stereo not drawn), the activation was -7.01% (inactive). With COc1ccc(CCNc2ncnc3nc[nH]c23)cc1OC the activation was 3.98% (inactive). Cc1nn(C)cc1N1C(=O)c2cccc3c(N)ccc(c23)C1=O was tested, and the activation was 44.5% (active). For O=C(OCCN=C1NS(=O)(=O)c2ccccc21)c1cccc([N+](=O)[O-])c1, the activation was -1.9% (inactive). For CC1Cc2ccccc2N1CC(=O)Nc1ccc(S(N)(=O)=O)cc1 (stereo not drawn), the activation was 0.2% (inactive). O=C(COc1ccc(Cl)cc1)NC(=S)Nc1ccccc1N1CCOCC1 was tested, and the activation was 0.8% (inactive). For CCCNC(=O)CCn1nc(-c2ccccc2)c2ccccc2c1=O, the activation was -3.19% (inactive). For CCc1ccc(-c2cc3c(=O)n(CC(=O)NCCCN4CCN(Cc5ccccc5)CC4)nc(C)n3n2)cc1, the activation was 0.73% (inactive). With COc1ccccc1N1CCN(C(=O)c2cn(-c3ccccc3)nc2-c2cccnc2)CC1 the activation was 0.62% (inactive). In the case of COc1cccc(NC(=O)N(C)C[C@@H]2Oc3ncc(Br)cc3C(=O)N([C@@H](C)CO)C[C@H]2C)c1, the activation is reported as -2.37% (inactive). For Cc1ccc(C(C)C)c(OCc2nnc(SCC(=O)Nc3nccs3)n2C)c1, the activation was -4.42% (inactive). COc1ccc(CN2C(=O)C(CC(=O)NCCCCc3ccccc3)CC(C(=O)N3CCOCC3)=C2C)cc1 (stereo not drawn) was tested, and the activation was 3.01% (inactive). Cc1oc2nc(SCC(=O)Nc3ccc(S(N)(=O)=O)cc3)nc(NC(=O)c3ccccc3)c2c1C was tested, and the activation was -4.87% (inactive). For COc1ccc(Cl)cc1NC(=O)CN(C)C(=O)CCCc1c[nH]c2ccccc12, the activation was -1.46% (inactive). For CCN(CC)c1ccc(S(=O)(=O)N2CCOCC2)cc1NC(=O)CSc1cccc[n+]1[O-], the activation was -5.92% (inactive). With Cc1nc(C(F)(F)F)ccc1C(=O)N1CCC1(C)C(=O)NS(=O)(=O)c1ccccc1Cl (stereo not drawn) the activation was -0.92% (inactive). In the case of Cn1nccc1NC(=O)CC(CC(=O)O)c1ccccc1 (stereo not drawn), the activation is reported as 0.28% (inactive). CCOc1ccc(Cn2nnc(C(=O)Nc3ccc(OC)cc3OC)c2N)cc1 was tested, and the activation was 17.4% (active). With O=C(CCN1CCN(c2ccccc2)CC1)NNC(=S)Nc1ccccc1 the activation was -3% (inactive). In the case of Nc1ncnc2c1ncn2[C@@H]1O[C@H](CNC(=O)[C@H](N)Cc2cccnc2)[C@@H](O)[C@H]1O, the activation is reported as -1.79% (inactive). For O=C(Nc1ccc(F)cc1)C1CCCN(S(=O)(=O)c2ccc(-n3cnnn3)cc2)C1 (stereo not drawn), the activation was -3.35% (inactive). For C[C@H]1CN([C@@H](C)CO)C(=O)c2cc(C3=CCCCC3)cnc2O[C@@H]1CN(C)C(=O)Cc1ccccc1, the activation was -6.56% (inactive). In the case of CCc1nc2c(OCCOc3ccccc3)cccn2c1N(C=O)Cc1ccc(OC)cc1, the activation is reported as -6.89% (inactive). With NC(=O)C1CCN(C(=O)c2cn(-c3ccccc3)nc2-c2cccnc2)CC1 the activation was -0.33% (inactive). In the case of O=S(=O)(c1cccs1)N1CCN(CCOc2ccccc2)CC1, the activation is reported as -2.7% (inactive). For COc1ccc(C(=O)NNC(=S)NC(=O)c2ccccc2)cc1, the activation was 34.3% (active). In the case of CN(CCc1ccccc1)C(=O)c1cccc(NC(=O)Cc2cccc(NC(=O)C3CCCN(C(=O)CCc4ccccc4)C3)c2)c1 (stereo not drawn), the activation is reported as -7.79% (inactive). For Cc1nc2ccccc2n1C(=O)N1CCOCC1, the activation was -1.92% (inactive). For CCc1nc2ccc(C(=O)Nc3ccc(OC)c(OC)c3)cn2c1N(C)C(=O)c1cccc(OC)c1, the activation was -2.95% (inactive). With CC1(c2ccc(Cl)cc2)NC(=O)N(CC(=O)c2ccc3c(c2)OCO3)C1=O (stereo not drawn) the activation was 20.6% (active). In the case of Cc1ccc(NC(=O)CN2C(=O)NC(C)(c3ccc(Cl)cc3)C2=O)c(Br)c1 (stereo not drawn), the activation is reported as 17.6% (active). O[C@H]1C[C@H](c2ccc(Cl)cc2)N(Cc2cccs2)C[C@@H]1n1cc(C2CC2)nn1 was tested, and the activation was 1.89% (inactive). In the case of Nc1c(C(=O)c2cccs2)sc2nsc(SCCN3CCCCC3)c12, the activation is reported as 40.6% (active). In the case of O=C(COC(=O)c1ccc(Cl)nc1)NCc1ccc2c(c1)OCO2, the activation is reported as -4.12% (inactive). For CCCC1C(c2ccccc2)C(C#N)(C#N)C2(C#N)CC1(N)NC2=O (stereo not drawn), the activation was -0.06% (inactive). With Cc1ccc(C2(C)NC(=O)N(CC(=O)N3CC(=O)Nc4ccccc43)C2=O)cc1 (stereo not drawn) the activation was -1.27% (inactive). O=C(CN(Cc1ccccc1)C(=O)CCC(=O)Nc1ccccn1)NCCc1ccccc1 was tested, and the activation was -5.06% (inactive). With Cc1ccc(Cn2c(C)c3cnn(CC(=O)NCc4ccccn4)c(=O)c3c2C)cc1 the activation was 8.5% (inactive). With O=C(NNC(=S)NC(=O)c1cn(-c2ccccc2)nc1-c1ccccc1)c1ccncc1 the activation was 16.6% (active). With Cc1ccc(S(=O)(=O)N(Cc2ccc(Cl)cc2)c2ccccc2C(=O)NCc2cccnc2)cc1 the activation was -7.63% (inactive). Cc1cc(NC(=O)CSc2nc3c(cc2C#N)CCCCC3)no1 was tested, and the activation was -4.15% (inactive). In the case of Cc1ccc(-n2nc3c(c2NC(=O)CCC2CCCCC2)CS(=O)C3)cc1 (stereo not drawn), the activation is reported as -1.89% (inactive). For CN(C)CCNC(=O)c1ccc(Cl)c2cc3ccccc3nc12, the activation was -6.82% (inactive). With COc1ccc(CNC(=O)CN(C(=O)c2csnn2)c2cnc3ccccc3c2)cc1 the activation was -11.5% (inactive). For COc1cc(OC)cc(C(=O)NCC(=O)OCC(=O)NC(C)CCc2ccccc2)c1 (stereo not drawn), the activation was -5.47% (inactive). COCCCNC(=O)c1cccc2c(-c3ccc(O)c(OC)c3)coc12 was tested, and the activation was 0.67% (inactive). O=C(N=C1SC2CS(=O)(=O)CC2N1Cc1ccccc1)c1ccccc1 (stereo not drawn) was tested, and the activation was 0.69% (inactive). For COc1cc(OC)c(-n2cc(-c3ccc(Cl)cc3)[nH]c2=O)cc1Cl, the activation was 58% (active). In the case of COc1ccc(NC(=O)C2(C)Cc3c(-c4cccc(NC(C)=O)c4)ccnc3O2)cc1 (stereo not drawn), the activation is reported as -1.09% (inactive). CC(=O)Oc1ccc(Cn2c(C)c(C(=O)NCc3ccc(C#N)cc3)sc2=O)cc1 was tested, and the activation was 33% (active). For N#C/C(=C\c1ccc(N2CCOCC2)o1)C(=O)N1CCOCC1, the activation was 2.53% (inactive). In the case of Nc1ncnc2c1ncn2[C@@H]1O[C@H](C(=O)NS(=O)(=O)c2c(Cl)nc3sccn23)[C@@H](O)[C@H]1O, the activation is reported as -1% (inactive). With Cc1cccc(NC(=O)c2ccc3c(=O)n(CC4CCCO4)c(=S)[nH]c3c2)c1 (stereo not drawn) the activation was -0.37% (inactive). In the case of Cc1ccc(/C=N/NC(=O)C(NC(=O)c2ccccc2)c2n[nH]c(=O)c3ccccc23)cc1 (stereo not drawn), the activation is reported as -2.92% (inactive). In the case of CCN(CC)c1ccc(C2C3CCCCC3(O)CCN2CC(=O)Nc2ccccc2)cc1 (stereo not drawn), the activation is reported as -4.34% (inactive). COCCNc1ncnc2c1nc1n2CCCC1 was tested, and the activation was -3.29% (inactive). For CCOC(=O)c1nnn2c3ccccc3c(=O)n(C)c12, the activation was -1.59% (inactive). For Cc1ccc(O)c(-c2cc(C(=O)NCc3ccccc3)[nH]n2)c1, the activation was -5.25% (inactive). For Cc1ccccc1NC(=S)NC(=O)Cc1ccc(Cl)cc1, the activation was 29.9% (active). In the case of COc1ccc(C2/C(=C(/O)c3ccc4c(c3)CC(C)O4)C(=O)C(=O)N2Cc2ccncc2)cc1 (stereo not drawn), the activation is reported as -3.47% (inactive). In the case of O=C(OCC(=O)N1CCCCCC1)c1cccc(Cl)c1Cl, the activation is reported as -4.74% (inactive). In the case of CN1c2ccc(C=O)c3c(C=O)ccc(c23)N(C)C1(C)C, the activation is reported as -7.9% (inactive). With Nc1ccc2nc3c(=O)[nH]c(=S)[nH]c3nc2c1 the activation was 18.4% (active). COc1cc(OC)c(N2CC(C(=O)Nc3cc(Cl)ccc3N3CCOCC3)CC2=O)cc1Cl (stereo not drawn) was tested, and the activation was -5.02% (inactive).
